Screening results from PubChem.
In the library only some 7.6% were active in any assay of this set; here they are far more common.
BRCA1 expr up = qHTS Assay to Identify Small Molecule Activators of BRCA1 Expression; MCF7-BRCA1-FFLuc reporter, luminescence, 48 h; response scale: scaled: vehicle 0%, 10 µM genistein 100%; Potency, µM (doses to about 46.1 µM), for inactives: at the top dose activation, hits mostly activators; 380,000 compounds, 1.1% hits; AID 624202, 2012; further: potency means the concentration at half of the fitted maximal effect; nearly all actives have a fitted effect of over 80% in size
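MCF7-BRCA1-FFLuc cells, 2000/well in phenol-red-free MEM, attached 2 h then treated 48 h at 37 C. Luciferase luminescence read 15 min after reagent; normalized to genistein maximum activation (10microM) and DMSO, concentration-response fitted.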
p53 reactivator = qHTS assay for re-activators of p53 using a Luc reporter; H1299 p53-A138V BP100-luciferase reporter, luminescence, 24 h; Potency, µM (top dose mostly 92.2 µM), for inactives: top-dose activity change, positive = activation, most hits filed as activators; 320,000 compounds, 0.063% hits; AID 504706, 2011; further: potency means the concentration at half of the fitted maximal effect; % of control where 0% means no effect; nearly all actives have a fitted effect of over 45% in size
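p53-null H1299 cells stably carrying temperature-sensitive p53-A138V and a BP100-luciferase reporter were pinned with compounds (4-point, 1:5 series) and held 24 hrs at 37 deg C. Luminescence was read 10 min after detection reagent.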
Gal4-VP16 FLuc = VP16 counterscreen qHTS for inhibitors of ROR gamma transcriptional activity. AID 2546, 2010. Potency, µM (titrated, usually from 53.6 µM), without a hit: at the top dose activity, negative = inhibition, hits mostly inhibitors. Drosophila S2 Gal4-VP16 UAS-luciferase, luminescence, 20 h. 310,000 compounds, 3.5% hits;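 further: Gal4-VP16 expression switched on by copper sulfate through the metallothionein promoter; potency means the concentration at half of the fitted maximal effect; on the % scale 0 is the no-effect control and ±100 the full control effect; nearly all actives have a fitted effect of over 50% in size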
ELG1 repair inh = qHTS screen for small molecules that inhibit ELG1-dependent DNA repair in human embryonic kidney (HEK293T) cells expressing luciferase-tagged ELG1. Potency, µM (titrated, usually from 46.1 µM), without a hit: top-dose activity change, negative = inhibition, usual class: inhibitors. 330,000 compounds, 2.3% hits. AID 504467, 2011. HEK293T ELG1-luciferase reporter, luminescence, 16 h; DNA damage induced by 5-fluorouridine; further: potency means the concentration at half of the fitted maximal effect; on the % scale 0 is the no-effect control and ±100 the full control effect; nearly all actives have a fitted effect of over 55% in size
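HEK293T cells expressing luciferase-tagged ELG1 (2,000/well) received 5-Fluorouridine plus compound or DMSO for 16 hr at 37 °C. Luciferase was read by ONE-Glo luminescence after 30 min at room temperature.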
Giardia killer = Small Molecules that selectively kill Giardia lamblia: qHTS; Giardia lamblia trophozoite viability; activity change, % at 7.66 µM, hits read low; 340,000 compounds, 0.15% hits; AID 540267, 2011; in the data active means activity change below about -80%; inconclusive means between about -30% and that limit;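 further: parasites exposed to compound for two days anaerobically before the ATP read; on the % scale 0 is the no-effect control and ±100 the full control effect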
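Compounds were tested on trophozoites seeded at 100 cells/well and held 48 hrs at 37 deg C anaerobically. An ATP-based luminescent kit measured the remaining live cells.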
RORg inh = qHTS for inhibitors of ROR gamma transcriptional activity; AID 2551, 2010; Potency, µM (highest dose often 53.6 µM), for the others: top-dose activity change, negative = inhibition, hits mostly inhibitors; 310,000 compounds, 5.4% hits; Nuclear receptor ROR-gamma (Mus musculus), P51450; Drosophila S2 Gal4-RORgamma UAS-luciferase reporter, 20 h; further: potency means the concentration at half of the fitted maximal effect; on the % scale 0 is the no-effect control and ±100 the full control effect; nearly all actives have a fitted effect of over 60% in size
Target sequence (P51450 whole entry, looked up, the tested form may be a part): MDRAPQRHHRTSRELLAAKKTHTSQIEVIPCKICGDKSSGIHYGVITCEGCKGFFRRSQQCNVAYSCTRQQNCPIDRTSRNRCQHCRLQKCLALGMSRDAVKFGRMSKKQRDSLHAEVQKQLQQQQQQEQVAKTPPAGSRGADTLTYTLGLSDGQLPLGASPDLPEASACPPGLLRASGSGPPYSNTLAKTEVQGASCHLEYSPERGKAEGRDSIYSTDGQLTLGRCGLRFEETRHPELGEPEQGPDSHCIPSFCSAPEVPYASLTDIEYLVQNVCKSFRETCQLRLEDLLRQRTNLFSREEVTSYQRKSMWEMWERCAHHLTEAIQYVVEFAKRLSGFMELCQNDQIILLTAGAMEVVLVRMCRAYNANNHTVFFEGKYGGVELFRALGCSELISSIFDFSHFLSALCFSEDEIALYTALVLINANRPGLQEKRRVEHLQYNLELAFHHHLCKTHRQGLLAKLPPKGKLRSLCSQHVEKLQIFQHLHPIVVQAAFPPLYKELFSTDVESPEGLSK
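A Gal4/UAS one-hybrid system in insect cells: metallothionein-promoter Gal4–ROR gamma fusion plus Photinus luciferase reporter. Copper sulfate 700 uM final, 20 hr ambient incubation, luminescent detection after 10 min with reagent.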
Active calls of the source: *; ? = inconclusive; · = no result shown; [ ] = another dose, or the depositor's remark. Unless noted, the call rests on the fitted dose curve; in most records, active means well fitted curve in the direction sought with a large enough effect; inconclusive means small, poorly fitted or top-dose-only effect, or another doubt; inactive means no such curve, though single readings can be large; an effect the other way counts as inactive or inconclusive.

SMILES	BRCA1 expr up	p53 reactivator	Gal4-VP16 FLuc	ELG1 repair inh	Giardia killer	RORg inh
OC(c1ccccc1)c1ncc(-c2ccccc2Cl)[nH]1 (configuration not stated)	10µM*	·	·	·	·	·
Cc1nn2cc(-c3ccccc3)nc2[nH]c1=O	49%	?	7%	?	29	8%
CNCCCOc1ccc2c(c1)CCC2	11µM*	-5%	-6%	?	?	11%
O=C(/C=C/c1ccco1)Nc1ccc2nc3n(c(=O)c2c1)CCCC3	55%	6%	-10%	13%	8	15%
CCCc1cc(C(=O)N/N=C/c2ccc(C)o2)c2ccccc2n1	-31%	-1%	0%	7%	-26	10µM*
COc1ccc(O)c(/C=N/NC(=O)CCC(=O)Nc2cccc(C)c2)c1	-60%	6%	?	?	-15	13µM*
C/C(=N\NC(=O)c1ccc2c(c1)OCO2)c1ccc2c(c1)OCO2	7.9µM*	?	-20%	?	-2	5%
COc1ccc(C=CC(=O)c2ccc(OC)c(OC)c2)cc1O	-2%	·	·	·	·	·
COc1ccccc1OC(C)C(=O)Nc1cccc(-c2nc3ccccc3s2)c1 (configuration not stated)	2%	·	·	·	·	·
O=C(NC1CCCCCC1)c1c2c(nc3ccccc13)CCN(Cc1ccccc1)C2	-40%	6%	-2%	?	8	23%
C=CCSc1cc(C)nc2c(-c3ccc(Cl)cc3)c(C)nn12	-29%	1%	?	0%	-17	20µM*
COc1ccc(S(=O)(=O)N2CCCC2CNC(=O)C(=O)NCc2ccco2)cc1 (configuration not stated)	-6%	-4%	·	-6%	20	·
NNc1ncnc2sc3c(c12)CCC3	-89%	-5%	4µM*	?	4	3.2µM*
C/C(=N\NC(=S)NC1CCCCC1)c1ccccc1	34%	25µM*	?	?	2	?
CCOc1ccc(-c2nc(CSCC(=O)NCc3ccco3)c(C)o2)cc1	-91%	29%	25µM*	7.3µM*	5	-38%
Cc1ccc(S(=O)(=O)N(C)CCCC(=O)Nc2ccc(F)cc2)cc1	39%	-1%	6%	?	?	21%
O=C(COc1ccc(Br)cc1Br)NC(=O)NC1CCCC1	11µM*	5%	?	?	-2	?
COc1cccc(CC(=O)NC2CCCN(Cc3ccc(Cl)cc3)C2)c1 (configuration not stated)	-11%	·	-2%	-7%	4	13%
FC(F)(F)c1cccc(Cc2noc(CN3C[C@@H]4CCC[C@H]3C4)n2)c1	-6%	2%	8%	-3%	4	11%
S=C1CSc2ccccc2N1	12%	2%	7.9µM*	13%	-6	3.5µM*
CN(c1ccc(C(=O)N2CCN(Cc3ccc4c(c3)OCO4)CC2)cc1)S(=O)(=O)c1ccccc1	-67%	1%	-9%	23µM*	25	17%
O=C1c2ccccc2C(=O)c2c1cccc2N1CCCC1	-7%	3%	?	20%	-19	11µM*
COc1cc(NC(=O)c2cnc(N)o2)cc(C(=O)Nc2cccc(C(F)(F)F)c2)c1	-2%	-6%	?	15µM*	8	?
O=C(CN1C(=O)COc2ccccc21)NCCN1CCCC1	8%	-12%	-5%	14%	8	-41%
CCn1c(=O)c(C(=O)NCc2ccccn2)c(O)c2ccccc21	-49%	-6%	7.1µM*	8%	-3	3.2µM*
SMILES	BRCA1 expr up	p53 reactivator	Gal4-VP16 FLuc	ELG1 repair inh	Giardia killer	RORg inh
O=[N+]([O-])c1ccc(Oc2cccnc2)c([N+](=O)[O-])c1	-59%	·	·	·	11	·
CC(Nc1nc(N2CCNCC2)nc2ccccc12)c1ccccc1 (configuration not stated)	-38%	-14%	2%	1%	-84*	-37%
COc1cc2c(cc1OC)[C@@H](NC(=O)C(C)C)[C@H](O)C2	0%	8%	·	?	-17	·
CCOc1ccc(NC(=O)CN(c2ccc([N+](=O)[O-])cc2)S(=O)(=O)c2ccccc2)cc1	-88%	8%	0%	10µM*	-13	-2%[10 µM]
Cc1[nH]n(-c2ccccc2)c(=O)c1N=Nc1ccccc1C(=O)O	41%	?	11%	-19%	?	23%
O=C(CSc1nc2ccccc2s1)N/N=C/c1cc([N+](=O)[O-])ccc1O	-42%	8%	?	-7%	6	5µM*
Cc1cc(Cl)ccc1OCC(=O)NCCOc1nc(N2CCOCC2)nc(N2CCOCC2)n1	-39%	-5%	0%	10µM*	-8	13%
Cc1ccc(-c2ccc(/C=N/NC(=O)c3ccccc3O)o2)cc1	·	2%	0.16µM*	?	·	0.71µM*
Nn1c(-c2ccccc2)nc2cc(Cl)ccc2c1=O	-52%	·	-5%	-9%	0	9%
CC12CCC(C(=O)N/N=C/c3ccc(O)cc3O)(OC1=O)C2(C)C (configuration not stated)	-65%	12%	-5%	13µM*	-7	?
COc1cc(OC)cc(C(=O)NCCNC(=O)c2ccccc2)c1	-3%	-2%	4%	-6%	-22	17%
C=CCN1C(=O)/C(=c2\sc3nc(=O)c(Cc4ccccc4)nn3c2=O)c2ccccc21	-38%	-4%	?	-5%	4	11µM*
C=C(C)CSc1nnc(-c2ccc(OC)cc2)n1N	?	?	2%	?	-11	16%
COCCn1c(SCC(=O)N2CCCCCC2)nc2c([nH]c3ccccc32)c1=O	-31%	-3%	-2%	-17%	8	?
CCOC(=O)C1Oc2ccccc2C(c2ccc(OC)cc2)=C1C(=O)OC (configuration not stated)	5%	-8%	-9%	-1%	-17	14%
CCCOc1ccc(C(=O)Nc2ccccc2[N+](=O)[O-])cc1	3.2µM*	·	·	·	-12	·
